The structures appear in SMILES notation. Activity calls are given as the source filed them.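 Rule for the calls: active = cell survival after UV exposure 2 SD above solvent-only control wells at 10 µM, confirmed on one or two repeats; inactive = the rest.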

19 compounds from PubChem BioAssay AID1347383 (Zoeller Lab, School of Medicine, Boston University, 2020) can be followed below.

The nature of the experiment: protection of CHO cells from pyrene-fatty acid UV killing, primary screen, phospholipid biosynthesis inhibitor project, ZR-82 cells, Analyticon library, screen 2 (AID 1347383).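 Note: survival reflects blocked phospholipid synthesis cutting uptake of the phototoxic fatty acid; compound and fatty acid exposure 3 h then viability read next day.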 Conditions: ZR-82 CHO cells, CellTiter Blue, at 10 µM, peroxisome-deficient CHO-K1 variant, with DGAT-1, DGAT-2 and ACAT inhibitors. In general terms: Alamar Blue is a resazurin reagent that responds to reducing activity.

As to `O=C1NC(Cc2ccccc2)C(=O)N2CCCC12` (centres undefined), the result was inactive.
`CC[C@]12CCCN3CCc4c(n(c5ccccc45)C(=O)C1)[C@@H]32`: the outcome was inactive.
In the case of `O=c1c(O)c(-c2c(O)cccc2O)oc2cc(O)cc(O)c12` it was “inactive”; in that of `COc1cc(O[C@@H]2O[C@H](CO)[C@@H](O)[C@H](O)[C@H]2O)cc2occ(-c3ccc(O)cc3)c(=O)c12`, “inactive”; in that of `Oc1cc(O)cc(CCCCCCCCCCc2cc(O)cc(O)c2)c1`, “inactive”.
In the case of `C=C1C(=O)OC2C1C(O)CC1(C)C(O)CCC(C=O)C21` (centres undefined) it was “inactive”; in that of `O=C1OCC(c2ccccc2)=C1Cc1ccccc1`, “inactive”.
For the compound `CC1=CCC(C(C)C)c2cc(C)c(O)cc21` (centres undefined), the compound was called inactive.
For the compound `O=C(/C=C(O)/C=C/c1ccc(O)cc1)/C=C/c1ccc(O)cc1`, the result was inactive.
On to `C/C=C/C=C/[C@H]1Cc2cc(O)cc(O)c2O1`, for which the compound was classed as inactive.
Under `CC1=C2C[C@H]3O[C@@]3(C)CCC3O[C@@]3(C)C[C@@]2(O)OC1=O` (some centres undefined) stands “inactive”; under `C/C1=C\CCC2=C[C@@H](OC2=O)c2c(C)coc2C1`, “inactive”; under `COc1cc(C2CC(=O)c3c(O)cc(O)cc3O2)ccc1O` (centres undefined), “inactive”.
In the case of `O=C(O)c1cc(O)c2c(c1)C(=O)c1cccc(O)c1C2=O` it was “inactive”; in that of `O=c1ccc2cc3ccoc3cc2o1`, “inactive”; in that of `CCC(C)C1NC(=O)C(C)NC1=O` (centres undefined), “inactive”.
In the case of `CC(=O)OC1CC2C(C)(C)C(=O)C=CC2(C)C2CC(=O)C3=C(CCC3C3=CC(O)OC3=O)C12C` (centres undefined) it was “inactive”; in that of `COc1c(OC)c(O)c2c3c(cc4ccccc42)NC(=O)c13`, “inactive”.
As for `CC1(C)C2CC[C@]3(C)C(C(=O)C=C4[C@H]5C[C@@](C)(C(=O)O)CC[C@]5(C)CC[C@]43C)[C@@]2(C)CC[C@@H]1O` (some centres undefined), the call was inactive.
